# Source: PubChem BioAssay (National Center for Advancing Translational Sciences (NCATS))
# APEX1 inh: qHTS Assay for Inhibitors of the Human Apurinic/apyrimidinic Endonuclease 1 (APE1). DNA repair nuclease/redox regulator APEX1 (Homo sapiens), P27695. recombinant APE1, TAMRA/BHQ-2 abasic DNA cleavage fluorescence. Potency, µM (titrated, usually from 65.8 µM), inactives show at the highest dose activity change, negative = inhibition, hits mostly inhibitors. hit rate 0.35% among 350,000;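 further: plate controls were vehicle for no effect and reference inhibitor for full effect; nearly all actives have a fitted effect of over 55% in size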
# Target sequence (P27695 whole entry, looked up): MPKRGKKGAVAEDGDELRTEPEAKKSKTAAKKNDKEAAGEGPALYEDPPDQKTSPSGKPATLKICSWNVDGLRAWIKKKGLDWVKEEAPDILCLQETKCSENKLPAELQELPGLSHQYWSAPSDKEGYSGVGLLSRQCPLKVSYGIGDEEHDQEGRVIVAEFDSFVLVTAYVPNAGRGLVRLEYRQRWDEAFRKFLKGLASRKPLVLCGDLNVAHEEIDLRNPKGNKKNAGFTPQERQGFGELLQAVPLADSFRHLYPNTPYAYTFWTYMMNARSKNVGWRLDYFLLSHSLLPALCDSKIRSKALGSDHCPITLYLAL
#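 Kinetic fluorescence read (525 ex/598 em nm, three reads 60 s apart) of AP-site incision; signal = third minus first read. Enzyme 0.75 nM, dual-labelled THF duplex 50 nM, compound preincubation 15 min RT.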
# RECQ1 inh-1: qHTS Assay for Inhibitors of RecQ-Like Dna Helicase 1 (RECQ1); RECQ1 DNA unwinding, red fluorescence kinetic read; AID 2549, 2010; hit rate 0.54% among 240,000; Potency, µM (highest dose often 57.3 µM), for inactives: at the top dose activity, negative = inhibition, hits mostly inhibitors;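 further: plate controls were vehicle for no effect and no enzyme for full effect; nearly all actives have a fitted effect of over 30% in size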
#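 50 nM RECQ1T1 preincubated 15 min with compound in Tris pH 8.0 buffer with MgCl2, DTT, Tween-20 and 2.5 ug/ml poly(dI-dC); started with 200 nM TAMRA/BHQ-2 forked duplex and 2 mM ATP. Unwinding read as fluorescence (525/598 nm), two reads 2 h apart.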
# GLS inhibitor: qHTS for Inhibitors of Glutaminase (GLS); Potency, µM (titrated, usually from 45.5 µM), inactives show top-dose activity change, negative = inhibition, most hits filed as inhibitors; hit rate 0.21% among 410,000; GLS enzymatic activity, qHTS titration; AID 624170, 2012
#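 hKGA; 45 mM KH2PO4 pH 8.2 + 0.02% Tween-20; cpd via pin tool; 1 mM Gln soln; GluOx/HRP/Amplex Red; RT 30 min; fluor. t0 & final.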
# FEN1 inh: qHTS Assay for the Inhibitors of Human Flap endonuclease 1 (FEN1); P39748; Recombinant FEN1 flap cleavage, fluorescence, 15 min; Potency, µM (highest dose often 114 µM), inactives show at the highest dose activity change, negative = inhibition, hits mostly inhibitors; hit rate 0.35% among 390,000; AID 588795, 2011; further: nearly all actives have a fitted effect of over 65% in size
# Target sequence (P39748 whole entry, looked up): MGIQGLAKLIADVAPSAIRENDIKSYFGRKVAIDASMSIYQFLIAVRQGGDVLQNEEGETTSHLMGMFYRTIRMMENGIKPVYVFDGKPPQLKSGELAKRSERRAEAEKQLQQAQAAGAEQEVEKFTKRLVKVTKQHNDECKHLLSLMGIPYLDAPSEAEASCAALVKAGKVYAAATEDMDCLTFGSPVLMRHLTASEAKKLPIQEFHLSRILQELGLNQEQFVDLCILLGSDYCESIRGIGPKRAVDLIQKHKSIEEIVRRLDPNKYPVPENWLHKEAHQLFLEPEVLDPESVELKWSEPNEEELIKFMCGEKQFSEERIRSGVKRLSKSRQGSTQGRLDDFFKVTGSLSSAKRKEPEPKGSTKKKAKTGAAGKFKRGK
#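 Recombinant FEN1 (10 nM) was preincubated with pin-transferred compounds for 15 min at room temperature, then flap DNA substrate (50 nM final) was added. Plates were read at 0 and 15 min, and normalized concentration–response data were fitted to a four-parameter Hill equation.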
# BLM helicase inh: qHTS Assay for Inhibitors of Bloom's syndrome helicase (BLM); hit rate 0.2% among 350,000; Potency, µM (top dose mostly 56.1 µM), inactives show at the top dose activity change, negative = inhibition, most hits filed as inhibitors; recombinant BLM DNA unwinding, fluorescence dequenching; RecQ-like DNA helicase BLM (Homo sapiens), P54132;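 further: plate controls were vehicle for no effect and no enzyme for full effect; nearly all actives have a fitted effect of over 35% in size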
# PGK inhibitor: qHTS Assay to Find Inhibitors of Phosphoglycerate Kinase; hit rate 0.043% among 380,000; AID 602233, 2012; PGK/GAPDH coupled, Kinase-Glo luminescence, 60 min; Phosphoglycerate kinase, glycosomal (Trypanosoma brucei brucei), P07378; Potency, µM (doses to about 57.5 µM), without a hit: at the highest dose activity change, negative = inhibition, most hits filed as inhibitors; further: nearly all actives have a fitted effect of over 60% in size
#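 Luminescent ATP detection (Kinase-Glo Plus) follows a 60-minute room-temperature incubation, with wells lacking PGK as controls. Buffer: 100 mM TEA (pH 7.6), 5 mM MgCl2, 0.01% Tween-20. Coupling enzyme GAPDH (100 nM final) supplies unstable 1,3-BPG in-well.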
# RECQ1 conf: Confirmation qHTS Assay for Inhibitors of RecQ-Like Dna Helicase 1 (RECQ1); shares compounds with RECQ1 inh-1; RECQ1 helicase DNA unwinding, fluorescence; Potency, µM (highest dose often 229 µM), for inactives: at the top dose activity change, negative = inhibition, usual class: inhibitors; hit rate 28% among 610; further: nearly all actives have a fitted effect of over 45% in size
# RECQ1 ADP FP: Counterscreen for RECQ1 Inhibitors: ADP Fluorescence Polarization Displacement Assay; hit rate 27% among 530; AID 2711, 2010; Potency, µM (titrated, usually from 228 µM), for inactives: top-dose activity change, negative = inhibition, most hits filed as inhibitors; shares compounds with RECQ1 inh-1; ADP fluorescence polarization displacement counterscreen; further: nearly all actives have a fitted effect of over 45% in size
# RECQ1 inh-2: Confirmation qHTS Assay for Inhibitors of RecQ-Like Dna Helicase 1 (RECQ1) - Round 2 Cherry Picks. shares compounds with RECQ1 inh-1. recombinant RECQ1 DNA unwinding, red fluorescence. Potency, µM (doses to about 119 µM), inactives show at the top dose activity, negative = inhibition, most hits filed as inhibitors. hit rate 15% among 1,100. AID 504841, 2011; further: nearly all actives have a fitted effect of over 50% in size
# * hit, by the source's call; i = inactive; ? = inconclusive; . = no result given; [ ] = another dose, or the depositor's remark. Most compounds without a hit are left out; they make up all but 0.86% or so of the library. The call rests on the fitted dose curve; in most records, active means well fitted curve in the direction sought with a large enough effect; inconclusive means small, poorly fitted or top-dose-only effect, or another doubt; inactive means no such curve, though single readings can be large; an effect the other way counts as inactive or inconclusive. Unless noted, on the % scale 0 is the no-effect control and ±100 the full control effect; potency means the concentration at half of the fitted maximal effect.
SMILES,APEX1 inh,RECQ1 inh-1,GLS inhibitor,FEN1 inh,BLM helicase inh,PGK inhibitor,RECQ1 inh-2,others
COc1cccc(CN2CCN(C(=O)c3ccc(-c4ccccc4)cc3)CC2)c1,13%,25µM*,8%,-6%,-2%,3%,-27%,
O=C(O)c1ccc(N2C(=O)/C(=C/c3ccc(-c4ccc([N+](=O)[O-])cc4)o3)C=C2c2ccccc2)cc1,?,18µM*,?,?,-20%,?,.,RECQ1 conf=22µM*
C=CCn1c(=N)c(C(=O)NCCCOC)cc2c(=O)n3cccc(C)c3nc21,-5%,10%,7%,-11%,35%,-10%,.,
O=C(/C=C/c1ccco1)NC(=S)Nc1ccccc1,-3%,.,-2%,-26%,-6%,-3%,.,
CCN(c1ccc(C)c(C)c1)S(=O)(=O)c1ccc2c(c1)CCN2C(=O)CCC(=O)O,-1%,-20%,9%,-16%,-2%,.,.,RECQ1 conf=15%;RECQ1 ADP FP=-11%
Cc1cccc(-n2c(O)c(C=Nc3cc(O)ccc3C)c3ccccc3c2=O)n1,-3%,-1%,?,0%,-19%,-5%,.,
CCN1CCN(C(=O)c2sc3ncnc(N4CCc5ccccc5C4)c3c2C)CC1,24%,28µM*,2%,-2%,-1%,-3%,-14%,
O=C(CSc1cccc2cccnc12)N/N=C/c1cccc(O)c1,1%,-6%,14%,15%,-6%,5%,.,
O=C(COC(=O)Cc1ccccc1F)Nc1cccc(S(=O)(=O)NC2=NCCCCC2)c1,2%,1µM*,-9%,2%,-2%,-2%,-4%,RECQ1 conf=13%[114 µM];RECQ1 ADP FP=9%[91.9 µM]
COC(=O)c1cc2c(-c3ccccc3)cc3ccccn3c-2c1C(=O)OC,-5%,?,2%,?,-17%,-10%,79µM*,
O=C(O)CN(CC(=O)O)Cc1cc2c(-c3ccccc3C(=O)O)c3cc(CN(CC(=O)O)CC(=O)O)c(=O)cc-3oc2cc1O,.,28µM*,?,.,16µM*,.,.,RECQ1 conf=112µM*;RECQ1 ADP FP=0.14µM*
COc1ccc(-n2c(O)c(/C=N/NS(=O)(=O)c3cc(C)ccc3C)c3ccccc3c2=O)cc1OC,?,14µM*,-5%,?,-17%,-4%,50µM*,
Cc1ccc(OCC(=O)N/N=C/C=C/c2ccco2)cc1,-6%,8.9µM*,-5%,-8%,-23%,-6%,.,RECQ1 conf=?;RECQ1 ADP FP=?
CCOc1ccc(/C=C/C(=O)c2cc(Br)ccc(=O)c2O)cc1,21%,22µM*,4%,45µM*,-17%,-11%,?,
CCN(CC)c1ccc(NC(=O)CSc2nc(C)cc(=O)[nH]2)cc1,-2%,-5%,21%,-1%,1%,8%,.,
COC(=O)c1c(C)n(-c2ccccc2)c2ccc(O)cc12,16%,3%,12%,-9%,-10%,-6%,.,
N=C1/C(=C\c2ccc(SCc3ccccc3)o2)C(=O)N=C2SC(CC(=O)N3CCOCC3)=NN12,-8%,?,6%,-15%,-23%,-12%,-29%,
COc1ccc(S(=O)(=O)/N=C2/NC(=O)/C(=C\c3ccco3)S2)cc1,6%,-4%,18%,2%,6%,-4%,.,
Nc1ncnc2c1nc(Sc1ccc(Cl)cc1)n2[C@H]1OC2COP(=O)(O)O[C@H]2[C@@H]1O (stereo partly specified),.,.,.,-5%,.,.,.,
Cc1ccc(-n2c(Cc3cccn3C)nnc2SCC(=O)NCc2ccco2)cc1,-5%,22µM*,11%,-1%,1%,-3%,-15%,RECQ1 conf=-9%[114 µM];RECQ1 ADP FP=14%[91.9 µM]
N/C(=N\NC(=O)c1ccccc1Cl)c1cc2ccccc2oc1=O,4%,28µM*,26%,-10%,-7%,0%,-6%,
Cc1ccc(Nc2c(-c3c[nH]c4ccccc34)nc3ccccn23)cc1,.,.,16%,3%,0%,-2%,.,
CCOc1ccc(-c2nnc(SCC(=O)NCCC(C)C)nc2-c2ccc(OCC)c(OC)c2)cc1OC,.,.,-12%,1%,-22%,2%,.,
Cc1c(N2C(=O)/C(=C3/C(=O)N(C)c4ccccc43)SC2=S)c(=O)n(-c2ccccc2)n1C,4%,17%,2%,11%,-1%,i,.,
COc1ccc(CCn2c(=S)[nH]c(=O)c3nccnc32)cc1OC,.,.,.,-10%,.,.,.,
SMILES,APEX1 inh,RECQ1 inh-1,GLS inhibitor,FEN1 inh,BLM helicase inh,PGK inhibitor,RECQ1 inh-2,others
CCOc1ccc(-n2c(=O)c3c(C)c(C)sc3n(CC(=O)C(C)(C)C)c2=O)cc1,.,.,-5%,-3%,-2%,.,.,
Cc1ccc(Nc2nc(N)c([N+](=O)[O-])c(NCc3ccco3)n2)cc1C,-2%,35µM*,-4%,-26%,?,3%,50µM*,
CCOc1ccc(S(=O)(=O)NCCSCc2ccco2)cc1,6%,-10%,-11%,-11%,-8%,-3%,.,
C/C(CCN1CCCc2nc(C)c(C)cc21)=N\OC[C@@H](O)COCc1ccco1,?,-7%[11.5 µM],.,.,-1%[12.4 µM],.,.,
COc1ccccc1NC(=S)NC(=O)/C=C/c1ccco1,?,?,3%,-7%,-19%,-6%,?,
Cc1ccccc1CSc1nnnn1-c1ccc(C(N)=O)cc1,3%,.,-5%,4%,-3%,-18%,.,
c1csc(CNc2ccc(N3CCOCC3)cc2)c1,33%,.,.,.,.,.,.,
